We go through 40 compounds from PubChem BioAssay (Tox21).

SMILES strings stand for the structures. Records with an inconclusive call do not appear. Where a call stands in place of a potency, no number is given. Active and inactive are the calls of the source. Calls come from the whole dose curve; as a rule, active = well fitted inhibition curve with a large enough effect in the signal ratio in the repeat runs, with a control signal flat; inconclusive = weak or mixed curves, or effect the other way; inactive = flat fitted curve, though single readings scatter; the % refers to the signal ratio.

Chain of D(2) dopamine receptor (Homo sapiens) (P14416 whole entry, looked up): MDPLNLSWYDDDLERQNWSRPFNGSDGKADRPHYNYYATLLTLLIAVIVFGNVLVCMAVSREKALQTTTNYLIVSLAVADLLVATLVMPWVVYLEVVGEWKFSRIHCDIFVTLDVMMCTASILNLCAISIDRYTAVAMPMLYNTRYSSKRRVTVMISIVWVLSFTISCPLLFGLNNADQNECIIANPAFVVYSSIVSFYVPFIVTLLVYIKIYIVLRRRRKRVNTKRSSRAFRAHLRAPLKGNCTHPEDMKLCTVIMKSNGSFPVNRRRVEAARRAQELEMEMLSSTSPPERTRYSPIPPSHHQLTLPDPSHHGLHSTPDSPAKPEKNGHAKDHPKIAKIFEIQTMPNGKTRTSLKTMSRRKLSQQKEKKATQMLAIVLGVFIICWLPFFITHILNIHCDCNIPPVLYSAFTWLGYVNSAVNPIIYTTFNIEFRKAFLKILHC

In the assay the target is D(2) dopamine receptor (Homo sapiens) (UniProt P14416). The assay can be described thus: Dopamine D2 receptor (DRD2) small molecule antagonists, cell-based qHTS assay (AID 1963595). As to conditions: HEK293-DRD2 cAMP HTRF antagonist mode; series mostly up to 92.4 µM. The text has this:
National Center for Advancing Translational Sciences [NCATS]
Division of Preclinical Innovation [DPI]
U.S. Environmental Protection Agency [EPA]
National Institutes of Environmental Health Sciences [NIEHS]
National Toxicology Program [NTP]
U.S. Food and Drug Administration [FDA]
DRD2 is the D2 subtype of the dopamine receptor, which is coupled to Gi subtype of G protein-coupled receptor. This G protein-coupled receptor inhibits adenylyl cyclase activity. The DRD2-HEK293 cell line stably expressing D2 dopamine receptor can be used for screening agonists and antagonists of interactions between D2 and its ligands. The Hek293-DRD2 cAMP assay is based on HTRF technology. It measures changes of cAMP accumulation in response to Gi coupled GPCR activation or inhibition.
Tox21 Assay Protocol Summary:
DRD2-Hek293 cells were dispensed at 600 cells/3uL/well in 1536-well white plates using a Multidrop Dispenser. After the assay plates were incubated at a 37 C/5% CO2 incubator for 24 h, 1 uL of Ro20-1724 at final concentration of 0.1 mM was transferred to the assay plate by a Flying Reagent Dispenser. Following Ro20-1724 addition, 23 nL of compound dissolved in DMSO, positive controls or DMSO only was added to the assay plates via Wako pintool station. The assay plates were incubated at room temperature for 10 min. Next, 1 uL of mixture of NKH477 (final concentration at 200 nM) and quinpirole (final concentration at 12 nM) was added into the plates. After the assay plates were incubated at room temperature for an additional 30 min, 2.5 ul/well of cAMP-d2 and 2.5 ul/well of anti-cAMP-cryptate were added respectively into the assay plates using a Flying Reagent Dispenser. The plates were incubated at room temperature for 1 h. The fluorescence intensity in the plates was measured at 340 nm excitation and 665 & 620 nm emission by an Envision plate reader.
Regarding `C[C@]12CC[C@H]3[C@@H](CCC4=CC(=O)CC[C@@]43C)[C@@H]1CC[C@@H]2C(=O)CO`, the Potency result was “inactive”.
Under `COC(CC(C)CCCC(C)(C)O)OC` (stereo not given) stands “inactive”; under `CC(=O)c1ccccc1O`, “inactive”; under `O=c1cccc[nH]1`, “inactive”.
`O=Cc1cc2ccccc2o1`: the Potency result is “inactive”.
Turning to `COc1cccc(OC)c1`, the Potency entry is “inactive”.
As for `Cc1nc2ccccc2s1`, the entry is “inactive”; as for `O=C1C(c2[nH]c3ccc(S(=O)(=O)O)cc3c2O)=Nc2ccc(S(=O)(=O)O)cc21`, “inactive”; as for `CO/N=C(/C(=O)N[C@@H]1C(=O)N2C(C(=O)O)=C(COC(N)=O)CS[C@H]12)c1ccco1`, “inactive”.
As to `CCCOCCO`, the Potency result is “inactive”.
Regarding `CCOc1ncc(F)c(=O)[nH]1`, the Potency result was “inactive”.
For the compound `Cc1ccc(C(=O)O)cc1`, the Potency entry was “inactive”.
As for `Nc1cc([N+](=O)[O-])ccc1Cl`, the entry is “inactive”; as for `C=CCCC(=O)/C=C/C1C(C)=CCCC1(C)C` (stereo not given), “inactive”.
Take `CCOC(=O)c1ccc(N)cc1`: the Potency entry was “inactive”.
Regarding `COc1cccc(OC)c1C(=O)O`, the Potency result was “inactive”.
As for `O=[N+]([O-])c1ccccc1CCO`, the entry is “inactive”; as for `NC(=O)c1ccccc1Cl`, “inactive”.
Regarding `Oc1c(Cl)ccc(Cl)c1Cl`, the Potency entry was “inactive”.
Consider `CC1CC(OC(=O)c2ccccc2O)CC(C)(C)C1` (stereo not given), for which the Potency result is “inactive”.
For `C[C@@H]1O[C@@H](OC[C@H]2O[C@@H](Oc3c(-c4ccc(O)c(O)c4)oc4cc(O)cc(O)c4c3=O)[C@H](O)[C@@H](O)[C@@H]2O)[C@H](O)[C@H](O)[C@H]1O`, the Potency result was “inactive”.
For the compound `FC(F)(F)c1ccccc1`, the Potency result was “inactive”.
Take `CC(C)CC(C)(O)C#CC(C)(O)CC(C)C` (stereo not given): the Potency entry was “inactive”.
On to `CC(=O)N(CC(O)CO)c1c(I)c(C(=O)NCC(O)CO)c(I)c(C(=O)NCC(O)CO)c1I` (stereo not given), for which the Potency result was “inactive”.
In the case of `O=C(O)/C=C/c1cnc[nH]1`, the Potency result is “inactive”.
For `CCOC(=O)c1c(C)n(C)c2ccc(O)cc12`, the Potency entry is “inactive”.
For `c1ccc(CCc2ccccc2)cc1`, the Potency result is “inactive”.
Turning to `CCN(CC)c1ccc2c(C)cc(=O)oc2c1`, the Potency entry is “inactive”.
Under `NCCN1CCNC1=O` stands “inactive”.
For `Nc1cccc(N)n1`, the Potency entry was “inactive”.
As for `CC(=O)C1(C)CC2=C(CCCC2(C)C)CC1C` (stereo not given), the Potency entry was “inactive”.
As for `CC12CC3CC(C)(C1)CC(N)(C3)C2`, the Potency entry was “inactive”.
Turning to `CC(C)(C)c1n[nH]c(=O)n(N)c1=O`, the Potency entry is “inactive”.
For `CCCCCCN`, the Potency result was “inactive”.
On to `O=c1n(CCO)c(=O)n(CCO)c(=O)n1CCO`, for which the Potency entry is “inactive”.
As for `CN1CCc2cccc3c2[C@H]1Cc1ccc(O)c(O)c1-3`, the Potency result was “inactive”.
On to `CC(C)CCOCCC(C)C`, for which the Potency result was “inactive”.
As to `COCC(C)OC(C)=O` (stereo not given), the Potency entry was “inactive”.
On to `CC(C)(C)c1cc(C(C)(C)C)c(O)c(C(C)(C)C)c1`, for which the Potency entry was “inactive”.
Take `C(=C\c1ccccc1)/c1ccccc1`: the Potency result is “inactive”.
